# Mdm2-MdmX inh – disrupts the human Mdm2-MdmX interaction; SaOS-2 split-luciferase Mdm2/MdmX complementation, luminescence; inhibition, % at 8 µM; actives 3% (n = 330,000);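 active = inhibition of at least 50% at 8 µM in the primary screen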
# Target sequence (O15151 whole entry, looked up): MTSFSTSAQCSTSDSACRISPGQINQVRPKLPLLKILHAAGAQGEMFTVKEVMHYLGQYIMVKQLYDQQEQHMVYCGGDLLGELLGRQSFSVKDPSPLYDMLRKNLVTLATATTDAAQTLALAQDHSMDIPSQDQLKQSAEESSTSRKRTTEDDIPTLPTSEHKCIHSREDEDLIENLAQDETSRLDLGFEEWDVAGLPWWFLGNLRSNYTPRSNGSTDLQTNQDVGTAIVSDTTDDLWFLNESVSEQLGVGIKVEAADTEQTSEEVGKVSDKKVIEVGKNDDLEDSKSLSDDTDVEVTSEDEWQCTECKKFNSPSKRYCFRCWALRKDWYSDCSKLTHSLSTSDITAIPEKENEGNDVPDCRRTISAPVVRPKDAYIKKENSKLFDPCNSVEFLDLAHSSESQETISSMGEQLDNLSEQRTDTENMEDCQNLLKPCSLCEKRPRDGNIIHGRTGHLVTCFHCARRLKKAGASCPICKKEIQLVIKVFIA
# Target sequence (Q00987 whole entry, looked up): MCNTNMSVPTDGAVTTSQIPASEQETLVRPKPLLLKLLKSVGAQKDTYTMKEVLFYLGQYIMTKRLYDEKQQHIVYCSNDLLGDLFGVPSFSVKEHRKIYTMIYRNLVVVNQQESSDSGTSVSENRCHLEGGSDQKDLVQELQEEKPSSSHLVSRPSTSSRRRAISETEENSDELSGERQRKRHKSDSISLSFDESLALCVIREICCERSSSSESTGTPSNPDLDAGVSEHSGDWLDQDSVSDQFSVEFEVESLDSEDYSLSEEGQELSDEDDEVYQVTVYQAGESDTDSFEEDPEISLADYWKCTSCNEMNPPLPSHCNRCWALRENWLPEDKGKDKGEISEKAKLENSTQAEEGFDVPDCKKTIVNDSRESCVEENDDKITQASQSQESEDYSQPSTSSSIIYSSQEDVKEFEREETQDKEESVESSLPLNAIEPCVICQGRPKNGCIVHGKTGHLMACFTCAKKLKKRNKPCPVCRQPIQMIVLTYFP
# MPTP block – inhibitors of mitochondrial permeability transition pore | isolated mouse mitochondria, Ca2+ swelling absorbance, 30 min | inhibition, % at 10 µM | actives 1.4% (n = 360,000);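 active = inhibition of 50% or more, scaled per plate between neutral and stimulator controls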;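 also: 0% = DMSO wells given calcium and 100% = 1 mM EGTA wells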
# CSC inhib – cancer stem cell inhibition. cancer stem cell-like cells viability, luminescence. inhibition, % at 7.5 µM. actives 1.1% (n = 300,000). AID 2717; in the data active = inhibition above about 75%; inconclusive = no clear call, values can overlap the other calls; tested in HMLE shEcad cells
# Beta apoptosis – blocks beta cell apoptosis. INS-1E cytokine-induced death, ATP luminescence, 48 h; percent of positive-control rescue, neutral wells zero. protection from apoptosis, % (concentration not given with the values). actives 0.8% (n = 300,000);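 active = Every replicate reaches about 75%, or at least half do and their mean reaches it too, limit read from the data; inconclusive = At least half of replicates reach the limit but their mean does not; inactive = Under half of replicates reach the limit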;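 also: 0% = cytokine-treated negative control wells and 100% = positive control rescue; higher means more ATP so stronger rescue from cytokine killing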
# Calb FLC – affects C. albicans growth with fluconazole. C. albicans CaCi-2 (fluconazole-resistant clinical isolate) + fluconazole, Alamar Blue growth, 48 h. actives 0.57% (n = 300,000). growth inhibition, % (test concentration not listed). AID 1979;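 active = growth inhibition above about 58% in most replicates, limit read from the data, passing the limit was not always enough; inconclusive = exactly half the replicates above a set limit; inactive = most replicates below a set limit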;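 also: all wells also contain fluconazole at 8 µg/ml as a sub-toxic cotreatment; 0% = median of DMSO wells and 100% = median of geldanamycin control wells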
# SKKanGAS inh – SKKanGAS growth inhibition; actives 1.3% (n = 300,000); inhibition, % at 7.5 µM; AID 1662; S. pyogenes SKKanGAS, kanamycin growth, BacTiter-Glo, 6 h;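 active = mean replicate score, as percent of positive control median, at least 50; inconclusive = mean below 50 but one replicate at or above 50; inactive = mean and every replicate below 50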;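 also: strain carries kanamycin resistance gene driven by streptokinase promoter and grows in 40 µg/ml kanamycin; loss of luminescence reflects streptokinase promoter inhibition or plain growth inhibition; 0% = median of DMSO wells and 100% = positive control at its reference dose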
# * = called active by the depositor; ? = inconclusive; . = no result given. Sampled rows, rich in hits. Any-hit rate of the full collection: about 5.4%.
SMILES,Mdm2-MdmX inh,MPTP block,CSC inhib,Beta apoptosis,Calb FLC,SKKanGAS inh
Cc1cccc(C(C)C)c1NC(=O)COC(=O)COc1ccc2c(C)cc(=O)oc2c1,7.7,3.7,-8.0,-3.1,14.5,-2.2
O=C(NNC(=O)c1ccc(Br)cc1)c1ccncc1,-26.8,0.0,-3.9,0.8,13.5,5.9
COc1ccc(CNC(=O)C2CCN(c3nn4c(=O)cc(C)nc4s3)CC2)cc1,-1.5,-2.4,-1.0,-1.1,-12.9,-0.4
O=c1cc(O)c2c(=O)n(-c3ccccc3)c3c(c2o1)CCCCCC3,7.5,-1.6,-9.9,-1.1,-0.6,55.9*
N=C1C(c2nc3ccccc3s2)=C(O)CN1NC(=O)c1c[nH]c2ccccc12,4.0,1.2,2.2,-8.4,?,2.0
COc1ccc(N(C(=O)c2ccncc2)S(=O)(=O)c2ccc3c4c(cccc24)C(=O)N3C)cc1,31.9,1.6,-7.0,-5.1,2.8,.
O=S1(=O)N=C(Nc2ccc(N3CCOCC3)cc2)c2ccccc21,13.6,-1.9,0.3,-0.8,86.2*,.
Cc1onc(-c2c(Cl)cccc2Cl)c1C(=O)NN1CCCCCC1,31.2,-0.7,-2.8,.,12.0,3.4
Cc1ccc(-c2[nH]nc(N)c2N=Nc2ccccc2C)cc1,41.8,11.5,50.0,-13.1,46.6,74.5*
Cc1ccc(NC(=O)c2cc(N3C(=O)C=CC3=O)ccc2N2CCOCC2)cc1Cl,.,45.8,73.7,-4.6,8.1,61.3*
O=C(/C=C/Nc1ccc(OC(F)(F)F)cc1)C(F)(F)F,8.0,1.8,-10.3,.,2.1,-5.0
CCOc1ccc(NC(=O)CCC(=O)N/N=C/c2ccc3c(c2)OCO3)cc1,22.5,2.0,-1.8,-6.6,110.7*,-8.4
Cc1cccc(CN2CCN(C(c3ccccc3)c3ccc(Cl)cc3)CC2)c1 (configuration not stated),29.6,5.1,85.5*,60.7,.,17.2
O=C(NCc1cccnc1)c1ccc(-c2cc3ccccc3oc2=O)cc1,-39.8,6.0,58.9,101.2*,-2.0,-13.1
COc1cccc2sc(Nc3nnc(-c4cccs4)o3)nc12,19.5,0.4,63.5,67.6,-6.8,91.9*
COC(=O)C1CCCN1C(=O)C12CC3CC(CC(C3)C1)C2 (configuration not stated),6.6,0.2,-8.9,12.5,-8.1,-0.5
COCCN(Cc1cc2ccc(C)c(C)c2nc1Cl)C(=O)N1CCOCC1,-21.2,-1.2,12.2,-0.6,6.0,5.7
O=C(NC(=S)Nc1ccccc1O)c1ccc(Cl)cc1Cl,-10.6,0.4,-9.8,.,111.2*,5.8
CN(CCC(=O)c1ccccc1)CCC(=O)c1ccccc1,-16.6,-1.1,5.3,-10.3,-3.0,-4.1
CCc1cccc(C)c1NC(=O)c1ccc2nc(N3CCOCC3)sc2c1,8.9,-0.5,-9.7,0.2,-5.6,-11.0
COC(=O)N/N=C/c1cccc([N+](=O)[O-])c1,-20.9,1.6,-12.7,-11.3,-3.3,8.3
CCN(C(=O)CSc1nc(N)cc(N)n1)C1CCS(=O)(=O)C1 (configuration not stated),14.3,-1.4,.,-1.0,11.2,-1.7
COC(=O)/C=C1\OCc2cc(OC)c(OCc3ccccc3)cc21,.,-2.1,.,.,.,.
CCCC[n+]1ccn(C2=C([O-])c3ccccc3C(=O)/C2=N\S(=O)(=O)c2ccc(Br)cc2)c1,28.8,-1.4,22.2,89.8*,3.9,28.0
Cc1c(Cl)cccc1NS(=O)(=O)c1ccc2c(c1)C1C=CCC1C(c1ccc(C(=O)O)cc1)N2 (configuration not stated),-12.3,-3.1,-9.5,-0.5,.,.
SMILES,Mdm2-MdmX inh,MPTP block,CSC inhib,Beta apoptosis,Calb FLC,SKKanGAS inh
COc1ccccc1N1CCN(Cc2nc(N)nc(Nc3ccc(C)c(Cl)c3)n2)CC1,44.4,-0.5,13.4,1.2,60.5,76.2*
Cc1ccc(CN2[C@@H]3c4ccccc4C[C@@H]3OCCS2(=O)=O)cc1,-16.6,-0.9,-6.3,-4.6,-2.1,-3.1
Cn1c(CSc2nc3ccccc3n2C)nc2ccccc21,14.5,1.2,.,6.2,26.5,-5.9
Cc1ccc(C(=O)CC(=O)c2ccccc2C)c(O)c1,33.9,-1.8,26.3,4.3,81.1*,96.6*
CN1CCN(CCC(=O)N/N=C/c2cc([N+](=O)[O-])ccc2OC(F)F)CC1,11.6,-0.2,-1.1,0.0,-19.7,6.3
O=C(COC(=O)C1(c2ccc(Cl)cc2)CCCC1)NCc1ccco1,4.5,2.2,2.2,-3.0,3.3,-1.2
Cc1cccn2c(CN(C)CC3CCCCO3)c(C(=O)N3CCCCC3)nc12 (configuration not stated),-52.4,-2.1,-10.0,1.3,-14.9,-1.7
Cc1ccc(-c2nc3ccc(Br)cn3c2CC(C)(C)C)cc1,.,-1.2,.,.,.,.
O=[N+]([O-])c1ccc(N/N=C/c2cccnc2)cc1,-41.6,-0.7,21.0,7.5,-17.7,1.6
COC(=O)CCN1CCC2CC1c1cc(-c3cccc(C)c3)ccc12 (configuration not stated),.,-2.0,.,.,.,.
Cc1cc(C(=O)NNc2ccc(F)cc2F)no1,4.9,0.3,75.1*,-8.8,?,-6.0
C[C@@H]1CN([C@@H](C)CO)C(=O)CCCn2nncc2CO[C@@H]1CN(C)C(=O)Nc1ccccc1,.,0.1,.,.,.,.
O=C(/C=C/[C@H]1O[C@@H](n2cnc3c(NC(=O)c4ccccc4)ncnc32)[C@H](O)[C@@H]1O)NC1CCCCC1,.,0.2,.,.,.,.
NS(=O)(=O)c1cccc(NC(=O)CSc2nc3ccccc3c(=O)n2CC2CCCO2)c1 (configuration not stated),8.2,-2.0,.,.,.,.
N#Cc1cc(-c2ccccc2)nnc1Oc1ccccc1Cl,36.3,1.7,-5.9,11.6,-0.5,-1.5
O=C(CN1C(=O)NC(CCc2ccccc2)C1=O)N1CCCCCC1 (configuration not stated),-3.3,1.8,-20.8,1.6,.,.
CCCCCCn1c(=O)[nH]c2nc3cc(N)ccc3nc2c1=O,.,.,81.8*,-12.9,-129.6,24.6
CCc1cccc(C)c1NC(=O)CC1Oc2ccc(C)cc2NC1=O (configuration not stated),3.3,0.9,-6.6,-0.8,-3.5,-3.2
COc1ccc(C(C)(C)C)cc1NC(=O)Nc1ccc2c(c1)OCO2,48.2,19.9,83.3*,4.7,-8.1,9.9
Cc1ccccc1OCCn1c(C)nc2ccccc21,13.7,13.6,17.5,77.7*,3.1,3.9
COC(=O)c1c(NC(=O)c2ccccc2)sc(C(=O)c2ccccc2)c1C,28.4,-6.3,-11.4,-0.1,?,73.0*
COc1ccc(-n2nc(C(=O)NCCCN3CCOCC3)c3ccccc3c2=O)c(OC)c1,35.7,1.4,-11.4,-6.3,-1.4,1.0
CCOc1cc(S(=O)(=O)Nc2ccc(CC)cc2)ccc1Cl,-7.1,5.1,123.1*,55.0,3.4,1.6
Cc1cccc(C)c1NC(=O)NC1(C(=O)N2CCN3CCCC3C2)CCCCC1 (configuration not stated),15.8,0.7,-11.4,-3.8,1.3,5.2

# Bioassay records deposited in PubChem BioAssay by several laboratories.
